Laboratory results reported in publication PMC7862700, “An all-to-all approach to the identification of sequence-specific readers for epigenetic DNA modifications on cytosine”.

Columns and labels:
Experiment in all cases: DAPPL (digital affinity profiling via proximity ligation, sequencing); 10 mM Tris-HCl pH 7.5, 50 mM NaCl, 1 mM DTT, 4% glycerol, room temperature, 30 min; GST-TFs on glutathione beads, 16-mer random dsDNA library, 0.1% formaldehyde crosslink after washing; high values mean tight binding
FEV = target: T1, FEV (Homo sapiens, UniProt Q99581 1-238); conditions: protein: recombinant; tags: N-terminal GST; dsDNA, one strand shown
T1 sequence: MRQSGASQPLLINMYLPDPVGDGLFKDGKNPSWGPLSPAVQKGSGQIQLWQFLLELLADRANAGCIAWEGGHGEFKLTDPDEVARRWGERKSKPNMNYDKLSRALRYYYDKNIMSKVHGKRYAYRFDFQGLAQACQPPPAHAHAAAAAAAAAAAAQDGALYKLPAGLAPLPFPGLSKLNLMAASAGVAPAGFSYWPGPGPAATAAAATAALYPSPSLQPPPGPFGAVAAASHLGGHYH
Outline: (§1)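 Each value of binding signal is a hexamer's read frequency for a factor divided by the same hexamer's frequency in the tag-only sample. Barcoded, bead-captured GST fusions of human transcription factors made in yeast were pooled with that sample and incubated with 200 nmole of a random double-stranded 16-mer DNA library in Tris/NaCl/DTT/glycerol buffer at room temperature for 30 min. Washing, 0.1% formaldehyde crosslinking, proximity ligation, PCR and Illumina NextSeq500 sequencing followed.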

ETV5 = ETV5 (Homo sapiens, UniProt P41161 1-510); conditions: protein: recombinant; tags: N-terminal GST; dsDNA, one strand shown
Chain of ETV5 (P41161 whole entry): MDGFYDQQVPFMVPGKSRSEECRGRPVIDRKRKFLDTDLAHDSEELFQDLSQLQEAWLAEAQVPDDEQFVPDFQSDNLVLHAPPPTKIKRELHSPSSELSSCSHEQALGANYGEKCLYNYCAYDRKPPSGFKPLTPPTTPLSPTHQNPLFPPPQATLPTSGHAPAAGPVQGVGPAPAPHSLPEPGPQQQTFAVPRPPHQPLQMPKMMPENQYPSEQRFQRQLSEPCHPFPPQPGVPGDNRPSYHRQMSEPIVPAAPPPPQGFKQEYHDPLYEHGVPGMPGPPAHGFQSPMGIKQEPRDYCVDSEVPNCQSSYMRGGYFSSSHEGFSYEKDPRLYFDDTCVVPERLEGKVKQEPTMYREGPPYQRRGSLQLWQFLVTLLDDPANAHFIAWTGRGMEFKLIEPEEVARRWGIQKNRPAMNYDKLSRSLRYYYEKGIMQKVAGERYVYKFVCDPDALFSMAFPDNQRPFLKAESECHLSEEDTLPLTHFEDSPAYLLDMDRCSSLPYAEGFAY
Outline: as §1

HSF1 = HSF1 (Homo sapiens, UniProt Q00613 1-529); conditions: protein: recombinant; tags: N-terminal GST; chain copies: 3; dsDNA, one strand shown
Chain of HSF1 (Q00613 whole entry): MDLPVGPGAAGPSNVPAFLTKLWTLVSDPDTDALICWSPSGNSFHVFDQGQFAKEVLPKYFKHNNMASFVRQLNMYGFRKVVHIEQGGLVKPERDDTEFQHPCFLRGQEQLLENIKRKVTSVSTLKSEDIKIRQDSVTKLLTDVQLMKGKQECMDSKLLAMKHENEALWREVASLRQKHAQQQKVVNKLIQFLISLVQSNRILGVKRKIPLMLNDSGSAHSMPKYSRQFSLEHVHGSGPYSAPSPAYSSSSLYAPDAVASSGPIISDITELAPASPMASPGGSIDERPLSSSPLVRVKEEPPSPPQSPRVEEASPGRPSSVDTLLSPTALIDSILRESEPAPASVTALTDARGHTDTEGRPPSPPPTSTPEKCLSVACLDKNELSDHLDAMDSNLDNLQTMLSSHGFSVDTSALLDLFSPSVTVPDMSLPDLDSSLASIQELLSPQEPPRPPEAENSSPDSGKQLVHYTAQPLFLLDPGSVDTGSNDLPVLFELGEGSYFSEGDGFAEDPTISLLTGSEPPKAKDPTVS
Outline: as §1

SPIC = target: T2, SPIC (Homo sapiens, UniProt Q8N5J4 1-248); conditions: protein: recombinant; tags: N-terminal GST; dsDNA, one strand shown
T2 sequence: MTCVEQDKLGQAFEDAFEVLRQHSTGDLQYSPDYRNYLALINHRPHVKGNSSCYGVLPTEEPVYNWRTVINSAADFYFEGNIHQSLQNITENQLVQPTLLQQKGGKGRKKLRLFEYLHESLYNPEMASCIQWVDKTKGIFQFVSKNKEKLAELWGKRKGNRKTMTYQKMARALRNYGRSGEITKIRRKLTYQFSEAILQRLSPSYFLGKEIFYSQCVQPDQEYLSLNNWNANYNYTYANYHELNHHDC
Outline: as §1

ELF4 = ELF4 (Homo sapiens, UniProt Q99607 1-663); conditions: protein: recombinant; tags: N-terminal GST; dsDNA, one strand shown
Chain of ELF4 (Q99607 whole entry): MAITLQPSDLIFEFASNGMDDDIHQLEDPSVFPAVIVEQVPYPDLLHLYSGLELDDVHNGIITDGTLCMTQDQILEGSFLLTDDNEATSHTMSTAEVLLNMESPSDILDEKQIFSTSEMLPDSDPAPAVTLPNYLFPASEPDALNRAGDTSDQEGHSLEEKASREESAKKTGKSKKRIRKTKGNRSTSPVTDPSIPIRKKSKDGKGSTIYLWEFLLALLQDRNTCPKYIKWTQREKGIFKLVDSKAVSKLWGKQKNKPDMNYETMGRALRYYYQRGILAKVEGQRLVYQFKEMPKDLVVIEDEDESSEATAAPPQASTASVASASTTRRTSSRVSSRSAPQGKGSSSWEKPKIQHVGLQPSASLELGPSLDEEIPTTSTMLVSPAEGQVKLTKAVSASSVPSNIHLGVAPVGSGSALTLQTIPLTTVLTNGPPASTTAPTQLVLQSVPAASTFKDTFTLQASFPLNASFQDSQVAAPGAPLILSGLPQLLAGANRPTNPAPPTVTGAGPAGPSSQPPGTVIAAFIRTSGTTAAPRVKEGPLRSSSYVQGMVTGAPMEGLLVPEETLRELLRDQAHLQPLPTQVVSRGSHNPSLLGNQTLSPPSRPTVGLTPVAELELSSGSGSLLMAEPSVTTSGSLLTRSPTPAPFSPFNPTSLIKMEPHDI
Outline: as §1

ELK4 = target: T3, ELK4 (Homo sapiens, UniProt P28324-2 1-405); conditions: protein: recombinant; tags: N-terminal GST; dsDNA, one strand shown
T3 sequence: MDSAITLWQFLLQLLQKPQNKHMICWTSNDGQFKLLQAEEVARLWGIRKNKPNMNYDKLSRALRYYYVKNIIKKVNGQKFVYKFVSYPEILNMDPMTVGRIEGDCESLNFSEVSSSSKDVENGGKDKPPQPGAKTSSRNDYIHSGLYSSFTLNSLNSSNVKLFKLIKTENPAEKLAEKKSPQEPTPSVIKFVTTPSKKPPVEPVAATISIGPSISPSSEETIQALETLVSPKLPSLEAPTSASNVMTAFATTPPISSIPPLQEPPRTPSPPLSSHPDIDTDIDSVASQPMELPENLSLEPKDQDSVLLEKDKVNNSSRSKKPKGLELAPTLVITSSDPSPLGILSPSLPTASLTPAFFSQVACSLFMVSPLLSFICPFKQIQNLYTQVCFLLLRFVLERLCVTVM
Outline: as §1

ETV2 = target: T4, ETV2 (Homo sapiens, UniProt O00321 1-342); conditions: protein: recombinant; tags: N-terminal GST; dsDNA, one strand shown
T4 sequence: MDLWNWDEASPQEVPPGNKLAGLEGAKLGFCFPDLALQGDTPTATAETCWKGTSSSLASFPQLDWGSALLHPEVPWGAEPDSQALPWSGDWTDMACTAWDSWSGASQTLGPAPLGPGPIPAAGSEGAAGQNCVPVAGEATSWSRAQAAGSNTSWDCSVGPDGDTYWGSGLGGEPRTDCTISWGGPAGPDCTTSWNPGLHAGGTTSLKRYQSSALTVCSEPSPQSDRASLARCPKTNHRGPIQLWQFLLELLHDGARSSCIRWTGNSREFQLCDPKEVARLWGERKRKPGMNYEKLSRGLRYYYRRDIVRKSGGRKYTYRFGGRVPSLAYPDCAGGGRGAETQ
Outline: as §1

ELF3 = target: T5, ELF3 (Homo sapiens, UniProt P78545 1-371); conditions: protein: recombinant; tags: N-terminal GST; dsDNA, one strand shown
T5 sequence: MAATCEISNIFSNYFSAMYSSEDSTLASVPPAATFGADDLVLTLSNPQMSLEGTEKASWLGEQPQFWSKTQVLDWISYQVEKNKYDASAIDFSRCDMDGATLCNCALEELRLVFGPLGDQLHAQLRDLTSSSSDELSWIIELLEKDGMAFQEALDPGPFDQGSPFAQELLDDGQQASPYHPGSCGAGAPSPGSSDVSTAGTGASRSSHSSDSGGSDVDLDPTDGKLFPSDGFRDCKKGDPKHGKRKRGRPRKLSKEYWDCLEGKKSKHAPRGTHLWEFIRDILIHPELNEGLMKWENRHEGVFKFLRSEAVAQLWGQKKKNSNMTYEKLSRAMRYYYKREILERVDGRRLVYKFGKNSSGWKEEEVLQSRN
Outline: as §1

CRX = CRX (Homo sapiens, UniProt O43186 1-299); conditions: protein: recombinant; tags: N-terminal GST; dsDNA, one strand shown
Chain of CRX (O43186 whole entry): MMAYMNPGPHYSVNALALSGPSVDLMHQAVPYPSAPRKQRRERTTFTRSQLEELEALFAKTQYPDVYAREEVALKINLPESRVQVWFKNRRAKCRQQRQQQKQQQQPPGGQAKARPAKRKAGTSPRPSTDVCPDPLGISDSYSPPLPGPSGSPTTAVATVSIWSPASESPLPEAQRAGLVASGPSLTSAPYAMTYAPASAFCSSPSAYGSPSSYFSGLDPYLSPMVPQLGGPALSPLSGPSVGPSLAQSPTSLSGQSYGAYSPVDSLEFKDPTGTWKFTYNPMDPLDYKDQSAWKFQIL
Outline: as §1

ETV1 = ETV1 (Homo sapiens, UniProt P50549 1-477); conditions: protein: recombinant; tags: N-terminal GST; dsDNA, one strand shown
Chain of ETV1 (P50549 whole entry): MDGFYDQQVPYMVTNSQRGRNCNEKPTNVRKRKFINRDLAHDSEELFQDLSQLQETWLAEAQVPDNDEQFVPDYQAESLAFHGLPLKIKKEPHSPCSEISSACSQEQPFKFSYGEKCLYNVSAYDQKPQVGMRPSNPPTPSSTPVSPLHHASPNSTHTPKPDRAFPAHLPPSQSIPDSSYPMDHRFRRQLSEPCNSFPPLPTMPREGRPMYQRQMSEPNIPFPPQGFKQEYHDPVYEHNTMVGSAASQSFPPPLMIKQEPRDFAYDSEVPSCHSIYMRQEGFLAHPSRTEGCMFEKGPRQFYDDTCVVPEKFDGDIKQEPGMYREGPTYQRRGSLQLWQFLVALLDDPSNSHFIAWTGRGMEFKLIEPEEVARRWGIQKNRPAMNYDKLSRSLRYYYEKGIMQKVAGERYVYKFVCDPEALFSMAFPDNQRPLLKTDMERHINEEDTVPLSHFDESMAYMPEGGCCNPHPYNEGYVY
Outline: as §1

ERF = target: T6, ERF (Homo sapiens, UniProt P50548 1-548); conditions: protein: recombinant; tags: N-terminal GST; dsDNA, one strand shown
T6 sequence: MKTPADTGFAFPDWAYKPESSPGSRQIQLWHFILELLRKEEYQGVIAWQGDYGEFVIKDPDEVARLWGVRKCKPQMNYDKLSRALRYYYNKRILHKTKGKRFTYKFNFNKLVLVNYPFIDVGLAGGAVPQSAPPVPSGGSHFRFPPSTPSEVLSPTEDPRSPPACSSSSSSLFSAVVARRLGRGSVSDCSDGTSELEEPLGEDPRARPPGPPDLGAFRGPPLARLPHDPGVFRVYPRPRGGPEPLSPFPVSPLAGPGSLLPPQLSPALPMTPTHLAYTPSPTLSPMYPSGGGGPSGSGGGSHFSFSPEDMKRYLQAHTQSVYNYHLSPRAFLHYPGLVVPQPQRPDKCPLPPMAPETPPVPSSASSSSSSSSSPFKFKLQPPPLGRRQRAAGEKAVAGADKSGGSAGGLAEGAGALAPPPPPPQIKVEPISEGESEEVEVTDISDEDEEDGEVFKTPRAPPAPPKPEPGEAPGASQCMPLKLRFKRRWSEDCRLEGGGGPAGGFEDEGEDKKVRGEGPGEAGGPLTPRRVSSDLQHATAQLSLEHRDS
Outline: as §1

ETV3L = target: T7, ETV3L (Homo sapiens, UniProt Q6ZN32 1-361); conditions: protein: recombinant; tags: N-terminal GST; dsDNA, one strand shown
T7 sequence: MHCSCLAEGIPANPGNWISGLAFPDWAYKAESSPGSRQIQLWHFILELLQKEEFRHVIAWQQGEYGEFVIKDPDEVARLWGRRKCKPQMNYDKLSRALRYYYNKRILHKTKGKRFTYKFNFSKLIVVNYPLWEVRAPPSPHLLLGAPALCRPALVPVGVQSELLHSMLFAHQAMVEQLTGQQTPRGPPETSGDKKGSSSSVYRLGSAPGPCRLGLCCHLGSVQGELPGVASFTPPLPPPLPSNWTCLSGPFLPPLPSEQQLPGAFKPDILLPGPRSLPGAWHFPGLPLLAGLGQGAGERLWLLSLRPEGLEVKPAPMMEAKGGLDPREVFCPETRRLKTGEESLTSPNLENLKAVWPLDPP
Outline: as §1

ETS2 = target: T8, ETS2 (Homo sapiens, UniProt P15036 1-469); conditions: protein: recombinant; tags: N-terminal GST; dsDNA, one strand shown
T8 sequence: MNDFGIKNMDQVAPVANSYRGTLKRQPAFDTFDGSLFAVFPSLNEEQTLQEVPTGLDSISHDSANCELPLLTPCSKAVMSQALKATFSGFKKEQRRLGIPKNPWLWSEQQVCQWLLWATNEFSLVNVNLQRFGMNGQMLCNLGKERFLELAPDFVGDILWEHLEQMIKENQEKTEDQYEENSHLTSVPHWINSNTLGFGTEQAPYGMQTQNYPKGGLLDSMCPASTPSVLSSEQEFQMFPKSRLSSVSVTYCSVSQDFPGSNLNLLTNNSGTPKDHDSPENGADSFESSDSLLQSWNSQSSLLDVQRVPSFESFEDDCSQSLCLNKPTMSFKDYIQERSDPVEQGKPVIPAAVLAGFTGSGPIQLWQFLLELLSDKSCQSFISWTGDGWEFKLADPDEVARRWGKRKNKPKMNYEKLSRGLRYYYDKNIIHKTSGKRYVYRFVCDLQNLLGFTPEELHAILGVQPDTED
Outline: as §1

SPDEF = target: T9, SPDEF (Homo sapiens, UniProt O95238 1-335); conditions: protein: recombinant; tags: N-terminal GST; dsDNA, one strand shown
T9 sequence: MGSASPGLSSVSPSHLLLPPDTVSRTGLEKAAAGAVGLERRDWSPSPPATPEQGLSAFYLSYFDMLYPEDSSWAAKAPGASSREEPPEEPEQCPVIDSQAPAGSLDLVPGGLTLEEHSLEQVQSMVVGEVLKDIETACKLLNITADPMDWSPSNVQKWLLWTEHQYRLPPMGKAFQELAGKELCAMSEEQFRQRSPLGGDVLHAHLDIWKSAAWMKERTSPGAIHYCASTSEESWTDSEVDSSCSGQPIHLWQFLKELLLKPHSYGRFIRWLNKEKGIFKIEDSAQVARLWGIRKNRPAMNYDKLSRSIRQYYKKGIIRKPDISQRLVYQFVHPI
Outline: as §1

ETV7 = target: T10, ETV7 (Homo sapiens, UniProt Q9Y603 1-341); conditions: protein: recombinant; tags: N-terminal GST; dsDNA, one strand shown
T10 sequence: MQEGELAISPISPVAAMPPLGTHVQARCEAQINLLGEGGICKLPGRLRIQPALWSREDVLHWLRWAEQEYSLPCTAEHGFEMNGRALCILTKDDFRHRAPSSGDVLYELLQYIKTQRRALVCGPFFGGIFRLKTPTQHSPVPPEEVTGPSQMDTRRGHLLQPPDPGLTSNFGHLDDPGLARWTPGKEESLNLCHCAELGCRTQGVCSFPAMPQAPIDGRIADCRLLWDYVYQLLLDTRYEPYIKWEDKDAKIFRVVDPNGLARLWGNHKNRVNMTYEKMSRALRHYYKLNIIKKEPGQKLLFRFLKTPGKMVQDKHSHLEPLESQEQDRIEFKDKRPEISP
Outline: as §1

ELF5 = target: T11, ELF5 (Homo sapiens, UniProt Q9UKW6-2 1-255); conditions: protein: recombinant; tags: N-terminal GST; dsDNA, one strand shown
T11 sequence: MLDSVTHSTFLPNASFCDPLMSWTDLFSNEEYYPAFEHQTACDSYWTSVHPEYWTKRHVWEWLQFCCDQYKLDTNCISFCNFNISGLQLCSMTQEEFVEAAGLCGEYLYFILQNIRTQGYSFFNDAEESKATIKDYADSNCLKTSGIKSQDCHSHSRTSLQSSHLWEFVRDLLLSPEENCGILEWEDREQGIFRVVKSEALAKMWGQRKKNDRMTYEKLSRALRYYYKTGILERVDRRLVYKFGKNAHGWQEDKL
Outline: as §1

ETV3 = target: T12, ETV3 (Homo sapiens, UniProt P41162-2 1-143); conditions: protein: recombinant; tags: N-terminal GST; dsDNA, one strand shown
T12 sequence: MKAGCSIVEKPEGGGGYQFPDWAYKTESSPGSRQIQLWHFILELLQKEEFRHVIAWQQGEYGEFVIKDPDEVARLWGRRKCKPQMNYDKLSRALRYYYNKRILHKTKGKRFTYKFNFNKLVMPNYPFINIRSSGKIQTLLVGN
Outline: as §1

ETV6 = ETV6 (Homo sapiens, UniProt P41212 1-452); conditions: protein: recombinant; tags: N-terminal GST; dsDNA, one strand shown
Chain of ETV6 (P41212 whole entry): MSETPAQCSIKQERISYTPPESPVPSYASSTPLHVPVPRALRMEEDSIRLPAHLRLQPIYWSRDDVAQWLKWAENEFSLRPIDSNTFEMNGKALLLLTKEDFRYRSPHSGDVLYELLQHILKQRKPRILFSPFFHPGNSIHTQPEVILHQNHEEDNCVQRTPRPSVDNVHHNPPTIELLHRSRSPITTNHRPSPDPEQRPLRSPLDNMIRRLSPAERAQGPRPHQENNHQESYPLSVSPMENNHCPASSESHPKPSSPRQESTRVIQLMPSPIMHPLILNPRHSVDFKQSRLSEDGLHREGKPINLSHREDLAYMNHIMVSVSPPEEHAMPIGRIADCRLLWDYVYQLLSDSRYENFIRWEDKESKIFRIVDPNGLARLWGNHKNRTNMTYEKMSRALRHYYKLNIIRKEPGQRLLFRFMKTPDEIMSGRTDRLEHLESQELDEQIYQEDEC
Outline: as §1

## TGATGG
FEV
  binding signal: 1.16 fold enrichment (6-mer frequency, TF over GST control)
ETV5
  binding signal: 1.34 fold enrichment (6-mer frequency, TF over GST control)
HSF1
  binding signal: 1.26 fold enrichment (6-mer frequency, TF over GST control)
SPIC
  binding signal: 1.51 fold enrichment (6-mer frequency, TF over GST control)
ELF4
  binding signal: 1.29 fold enrichment (6-mer frequency, TF over GST control)
ELK4
  binding signal: 1.33 fold enrichment (6-mer frequency, TF over GST control)
ETV2
  binding signal: 1.29 fold enrichment (6-mer frequency, TF over GST control)
ELF3
  binding signal: 1.32 fold enrichment (6-mer frequency, TF over GST control)
CRX
  binding signal: 1.1 fold enrichment (6-mer frequency, TF over GST control)
ETV1
  binding signal: 1.32 fold enrichment (6-mer frequency, TF over GST control)
ERF
  binding signal: 1.27 fold enrichment (6-mer frequency, TF over GST control)
ETV3L
  binding signal: 1.16 fold enrichment (6-mer frequency, TF over GST control)
ETS2
  binding signal: 1.22 fold enrichment (6-mer frequency, TF over GST control)
SPDEF
  binding signal: 1.09 fold enrichment (6-mer frequency, TF over GST control)
ETV7
  binding signal: 1.24 fold enrichment (6-mer frequency, TF over GST control)
ELF5
  binding signal: 1.26 fold enrichment (6-mer frequency, TF over GST control)
ETV3
  binding signal: 1.2 fold enrichment (6-mer frequency, TF over GST control)
ETV6
  binding signal: 1.21 fold enrichment (6-mer frequency, TF over GST control)
